In the supplement of paper PMC10849652:
The full data set covers some 7,900 targets. This sample favours those with a hit. About 0.6% of all pairs of compound and target were hits. Unmarked numbers belong to inactive results.

Compound: c1cn2cc(-c3ccc4cn[nH]c4c3)nc(Nc3ccc(N4CCOCC4)cc3)c2n1 [entospletinib]
Test: log2 fold change, soluble protein after heating vs DMSO (PISA); higher = thermal stabilisation; K562 cells, 10 uM, 30 min; active = over 0.2 and 3.5 SD of the protein, either way, in both replicates (recomputed)
Procedure, shortened: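 Quantification of soluble protein used TMTpro 16plex LC-MS/MS, with channel sums equalised. Samples were the supernatant after 21,000xg for 90 min of pooled aliquots from K562 cells (2×10^6 cells/mL) treated with 10 μM compound for 30 min, heated for 3 min over 48°C-58°C, and extracted in PBS with 0.5% NP-40 at 4°C. Values, from duplicates, describe thermal stability against control samples on a log2 fold-change scale.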

UniProt Q9NW08, sequence (Q9NW08 whole entry, looked up): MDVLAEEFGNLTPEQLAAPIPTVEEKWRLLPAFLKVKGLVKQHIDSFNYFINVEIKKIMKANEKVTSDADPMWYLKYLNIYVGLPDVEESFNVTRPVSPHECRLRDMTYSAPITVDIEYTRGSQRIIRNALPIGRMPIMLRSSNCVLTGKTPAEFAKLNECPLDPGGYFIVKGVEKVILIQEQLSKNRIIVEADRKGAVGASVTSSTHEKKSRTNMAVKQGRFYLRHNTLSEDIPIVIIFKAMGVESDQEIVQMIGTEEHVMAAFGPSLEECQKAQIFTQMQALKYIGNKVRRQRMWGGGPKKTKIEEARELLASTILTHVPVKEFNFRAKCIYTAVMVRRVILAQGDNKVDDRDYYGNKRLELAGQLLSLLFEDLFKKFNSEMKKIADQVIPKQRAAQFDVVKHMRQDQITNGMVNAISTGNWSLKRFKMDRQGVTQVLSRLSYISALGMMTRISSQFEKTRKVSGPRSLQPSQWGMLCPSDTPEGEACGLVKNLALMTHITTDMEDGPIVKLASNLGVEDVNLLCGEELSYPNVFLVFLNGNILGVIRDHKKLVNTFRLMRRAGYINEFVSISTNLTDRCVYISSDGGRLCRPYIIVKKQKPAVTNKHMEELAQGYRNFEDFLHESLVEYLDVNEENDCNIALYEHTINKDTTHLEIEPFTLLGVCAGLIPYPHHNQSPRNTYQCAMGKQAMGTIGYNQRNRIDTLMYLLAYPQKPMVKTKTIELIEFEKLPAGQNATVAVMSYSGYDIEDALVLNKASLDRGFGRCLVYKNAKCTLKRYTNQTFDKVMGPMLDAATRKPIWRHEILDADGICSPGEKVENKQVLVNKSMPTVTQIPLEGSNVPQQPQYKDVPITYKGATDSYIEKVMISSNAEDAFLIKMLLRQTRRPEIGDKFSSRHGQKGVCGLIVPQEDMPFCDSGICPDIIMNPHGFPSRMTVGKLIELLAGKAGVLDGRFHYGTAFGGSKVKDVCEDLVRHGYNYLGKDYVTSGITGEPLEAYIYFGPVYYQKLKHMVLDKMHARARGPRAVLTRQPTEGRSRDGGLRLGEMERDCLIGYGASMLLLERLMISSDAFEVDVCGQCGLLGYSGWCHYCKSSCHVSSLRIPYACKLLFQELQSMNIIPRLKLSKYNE
UniProt P31323, sequence (P31323 whole entry, looked up): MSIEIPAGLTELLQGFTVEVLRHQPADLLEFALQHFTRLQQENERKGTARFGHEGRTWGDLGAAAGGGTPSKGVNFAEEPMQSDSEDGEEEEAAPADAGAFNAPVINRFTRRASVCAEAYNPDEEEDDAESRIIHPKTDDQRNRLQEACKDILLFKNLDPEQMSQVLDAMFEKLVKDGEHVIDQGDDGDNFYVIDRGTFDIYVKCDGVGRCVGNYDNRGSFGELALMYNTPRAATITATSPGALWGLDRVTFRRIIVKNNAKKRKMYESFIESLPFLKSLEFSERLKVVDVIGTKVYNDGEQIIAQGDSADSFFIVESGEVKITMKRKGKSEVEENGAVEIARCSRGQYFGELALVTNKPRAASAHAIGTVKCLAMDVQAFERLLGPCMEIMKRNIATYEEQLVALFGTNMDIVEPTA
UniProt O60256, sequence (O60256 whole entry, looked up): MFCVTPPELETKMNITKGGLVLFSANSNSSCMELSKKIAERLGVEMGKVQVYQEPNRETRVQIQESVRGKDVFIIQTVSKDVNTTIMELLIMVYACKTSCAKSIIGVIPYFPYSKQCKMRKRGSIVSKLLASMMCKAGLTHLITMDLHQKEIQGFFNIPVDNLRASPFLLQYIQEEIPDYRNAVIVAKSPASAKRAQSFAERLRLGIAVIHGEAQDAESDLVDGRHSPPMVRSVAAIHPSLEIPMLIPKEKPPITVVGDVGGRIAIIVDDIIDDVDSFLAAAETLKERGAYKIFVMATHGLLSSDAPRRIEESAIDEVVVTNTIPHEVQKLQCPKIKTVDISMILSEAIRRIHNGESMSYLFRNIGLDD
UniProt O95602, sequence (O95602 whole entry, looked up): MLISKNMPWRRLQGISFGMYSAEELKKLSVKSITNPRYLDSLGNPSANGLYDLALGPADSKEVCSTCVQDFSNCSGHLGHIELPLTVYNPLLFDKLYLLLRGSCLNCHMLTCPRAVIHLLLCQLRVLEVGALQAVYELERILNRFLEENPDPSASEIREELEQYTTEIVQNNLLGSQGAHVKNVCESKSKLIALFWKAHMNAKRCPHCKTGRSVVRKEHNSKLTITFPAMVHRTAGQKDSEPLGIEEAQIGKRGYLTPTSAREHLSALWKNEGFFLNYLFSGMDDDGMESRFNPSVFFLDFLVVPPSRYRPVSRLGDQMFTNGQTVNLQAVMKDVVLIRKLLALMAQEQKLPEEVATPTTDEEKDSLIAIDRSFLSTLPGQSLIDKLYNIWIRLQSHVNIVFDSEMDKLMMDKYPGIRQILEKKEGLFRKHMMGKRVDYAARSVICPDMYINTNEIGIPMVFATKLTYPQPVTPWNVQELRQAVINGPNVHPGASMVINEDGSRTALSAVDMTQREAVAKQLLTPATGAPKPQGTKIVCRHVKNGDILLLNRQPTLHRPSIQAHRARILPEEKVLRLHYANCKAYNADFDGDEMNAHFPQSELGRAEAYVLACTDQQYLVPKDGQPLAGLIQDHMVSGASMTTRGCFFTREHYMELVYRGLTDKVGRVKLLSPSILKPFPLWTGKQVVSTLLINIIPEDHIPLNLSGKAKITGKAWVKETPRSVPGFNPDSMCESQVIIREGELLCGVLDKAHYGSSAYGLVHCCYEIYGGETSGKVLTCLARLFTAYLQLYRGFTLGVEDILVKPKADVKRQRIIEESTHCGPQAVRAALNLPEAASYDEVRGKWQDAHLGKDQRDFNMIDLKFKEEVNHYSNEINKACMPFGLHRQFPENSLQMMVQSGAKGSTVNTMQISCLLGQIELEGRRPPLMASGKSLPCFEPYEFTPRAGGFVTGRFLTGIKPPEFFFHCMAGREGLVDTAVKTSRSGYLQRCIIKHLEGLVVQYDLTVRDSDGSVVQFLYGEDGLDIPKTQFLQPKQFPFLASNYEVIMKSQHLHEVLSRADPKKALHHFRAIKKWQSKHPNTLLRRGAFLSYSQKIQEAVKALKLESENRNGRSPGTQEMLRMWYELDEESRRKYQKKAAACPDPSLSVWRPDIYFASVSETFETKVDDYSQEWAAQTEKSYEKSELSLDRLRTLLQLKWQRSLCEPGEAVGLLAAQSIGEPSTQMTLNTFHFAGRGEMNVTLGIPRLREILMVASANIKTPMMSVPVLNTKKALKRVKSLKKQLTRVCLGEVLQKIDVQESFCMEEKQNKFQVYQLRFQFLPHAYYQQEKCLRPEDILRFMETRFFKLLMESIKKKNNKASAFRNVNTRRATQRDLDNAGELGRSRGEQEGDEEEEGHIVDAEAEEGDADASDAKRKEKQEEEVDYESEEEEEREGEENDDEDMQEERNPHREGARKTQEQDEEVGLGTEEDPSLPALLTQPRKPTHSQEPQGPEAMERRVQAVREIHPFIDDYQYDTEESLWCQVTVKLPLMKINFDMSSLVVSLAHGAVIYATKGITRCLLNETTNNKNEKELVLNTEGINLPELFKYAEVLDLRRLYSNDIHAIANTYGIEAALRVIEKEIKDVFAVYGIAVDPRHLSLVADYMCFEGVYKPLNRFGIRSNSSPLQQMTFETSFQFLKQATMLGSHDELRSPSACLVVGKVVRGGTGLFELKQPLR
UniProt O60925, sequence (O60925 whole entry, looked up): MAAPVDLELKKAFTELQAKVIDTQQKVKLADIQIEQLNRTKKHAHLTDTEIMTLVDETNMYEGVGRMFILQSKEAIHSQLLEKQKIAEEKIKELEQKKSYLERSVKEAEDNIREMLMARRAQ
UniProt Q15054, sequence (Q15054 whole entry, looked up): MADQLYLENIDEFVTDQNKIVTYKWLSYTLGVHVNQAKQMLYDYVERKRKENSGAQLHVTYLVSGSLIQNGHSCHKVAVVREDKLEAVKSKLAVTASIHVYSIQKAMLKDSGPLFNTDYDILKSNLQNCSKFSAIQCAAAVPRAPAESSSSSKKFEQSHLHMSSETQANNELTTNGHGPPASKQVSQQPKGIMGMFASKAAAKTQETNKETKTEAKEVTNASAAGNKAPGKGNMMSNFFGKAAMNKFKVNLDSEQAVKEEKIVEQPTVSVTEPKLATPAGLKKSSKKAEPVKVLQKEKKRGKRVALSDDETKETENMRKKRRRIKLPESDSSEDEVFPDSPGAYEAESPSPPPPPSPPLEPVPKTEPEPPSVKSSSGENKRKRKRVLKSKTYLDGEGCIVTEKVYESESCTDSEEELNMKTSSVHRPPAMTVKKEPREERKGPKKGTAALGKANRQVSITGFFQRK
UniProt Q16537, sequence (Q16537 whole entry, looked up): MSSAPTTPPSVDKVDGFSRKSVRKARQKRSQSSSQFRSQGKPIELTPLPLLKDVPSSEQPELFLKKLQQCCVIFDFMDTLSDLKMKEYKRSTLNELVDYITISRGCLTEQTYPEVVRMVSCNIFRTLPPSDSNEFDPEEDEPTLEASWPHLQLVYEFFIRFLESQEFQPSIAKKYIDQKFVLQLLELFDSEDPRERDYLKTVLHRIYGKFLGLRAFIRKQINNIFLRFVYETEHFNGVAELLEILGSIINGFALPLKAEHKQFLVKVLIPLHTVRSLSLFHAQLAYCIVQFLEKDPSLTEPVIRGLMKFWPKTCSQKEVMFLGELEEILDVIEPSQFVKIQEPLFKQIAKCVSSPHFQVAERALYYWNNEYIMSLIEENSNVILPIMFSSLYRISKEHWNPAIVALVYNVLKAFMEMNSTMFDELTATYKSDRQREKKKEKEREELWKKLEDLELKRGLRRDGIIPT
UniProt Q9Y5Y5, sequence (Q9Y5Y5 whole entry, looked up): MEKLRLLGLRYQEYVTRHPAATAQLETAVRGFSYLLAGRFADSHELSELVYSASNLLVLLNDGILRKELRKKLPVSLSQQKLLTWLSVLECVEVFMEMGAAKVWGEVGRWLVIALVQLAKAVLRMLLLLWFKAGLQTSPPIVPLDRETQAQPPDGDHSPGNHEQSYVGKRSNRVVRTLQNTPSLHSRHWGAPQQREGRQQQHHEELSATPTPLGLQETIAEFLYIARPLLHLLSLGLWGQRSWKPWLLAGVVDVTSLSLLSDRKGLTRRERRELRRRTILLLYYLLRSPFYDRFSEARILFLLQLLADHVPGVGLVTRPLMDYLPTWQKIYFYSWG

PEX16 isoform 2 (UniProt Q9Y5Y5) was tested. Which log2 fold change did it give?
Its log2 fold change is -0.081.

PCBP2 (UniProt F8VRH0) was tested. Which log2 fold change did it give?
Its log2 fold change is -0.004.

Which log2 fold change does the source give for POLR2C (UniProt P19387) here?
Its log2 fold change is 0.138.

PFDN1 (UniProt O60925) was tested. Which log2 fold change did it give?
The log2 fold change was -0.089.

For PAK4 (UniProt O96013), which log2 fold change is on record?
Its log2 fold change is -0.002.

How did the log2 fold change turn out when PPP2R5E (UniProt Q16537) was run?
Its log2 fold change is -0.078.

Which log2 fold change does the source give for PRKAR2B (UniProt P31323) here?
The log2 fold change was -0.166.

Which log2 fold change does the source give for PRPSAP2 (UniProt O60256) here?
The log2 fold change was -0.008.

Which log2 fold change does the source give for PI4K2A (UniProt Q9BTU6) here?
The log2 fold change was -0.011.

POLR1A (UniProt O95602) was tested. Which log2 fold change did it give?
The log2 fold change was -0.057.

Which log2 fold change does the source give for POLR3B (UniProt Q9NW08) here?
The log2 fold change was 0.

PEX7 (UniProt O00628) was tested. Which log2 fold change did it give?
The log2 fold change was -0.01.

Which log2 fold change does the source give for PRKACB isoform 2 (UniProt P22694) here?
Its log2 fold change is -0.019.

How did the log2 fold change turn out when POLD3 (UniProt Q15054) was run?
Its log2 fold change is -0.054.

Which log2 fold change does the source give for PDE4DIP isoform 4 (UniProt Q5VU43) here?
Its log2 fold change is 0.018.
